By inhibition is commonly meant the relative decrease from the control value, in per cent.

Calls of active or inactive are those of the source.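 Rule for the calls, unless noted: active = inhibition above 20% together with a positive visual image hit; inconclusive = visual image hit but inhibition not above 20%; inactive = no visual image hit.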

Test [1] can be described thus: inhibitors of TNFa-induced NFkB p65 translocation, primary screen, imaging, HUVEC, MLSMR starter and 10KST1 sets (AID 438).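 For inhibition: signal is the nuclear over cytoplasmic p65 intensity ratio per well.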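 Note: compound added about 3h40 before a 20 min TNFalpha stimulation.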 The following applies: HUVEC TNFa-induced p65 nuclear translocation; cell count: measured here: nuclei count (cytotoxicity indicator), at 2.08 µM; inhibition: at 2 µM, stronger effect = higher value, 0% TNFa-plus-vehicle, 100% no-TNFa wells.
Test [2] can be described thus: inhibitors of mutant huntingtin aggregation, primary screen, imaging, exon1htt(103Q)mCFP cells, high-content imaging (AID 483;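 active = visual image review flags a hit and inhibition of aggregation exceeds 20%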;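 note: compound exposure lasted 3 days before fixation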;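 for nuclei count: percent of the per-plate median nuclei count of sample wells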). To be noted: exon1htt(103Q)mCFP cell line, aggregate imaging, at 2 µM; inhibition of aggregation: stronger effect = higher value; nuclei count: measured here: cell count, toxicity.
Test [3] is described as follows: inhibitors of E-selectin induction by TNFa, primary screen, imaging, HUVEC, immunofluorescence, MLSMR starter and 10KST1 sets (AID 487;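 active = visually confirmed hit in the image check and inhibition above 20%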;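 for inhibition: signal is fraction of cell area covered by stained E-selectin grains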;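 for nuclei count: 100% = median nuclei count of all wells on the same plate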). The following applies: HUVEC TNFalpha-induced E-selectin immunofluorescence imaging, at 2 µM; inhibition: stronger effect = higher value; nuclei count: measured here: cell number, toxicity.
The target of test [4] is Voltage-gated potassium channel subunit beta-2 (Rattus norvegicus) (UniProt P62483). Nature of the test: KvBeta enzyme negative modulators, primary screen, biochemical, NADPH fluorescence (AID 622;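 active = fluorescence slope higher than the sample average by over 3 SD, cut at about -0.22 in these data, passing the limit was not always enough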;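 note: slope of raw intensity against log time taken from 70 to 1610 s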). The following applies: recombinant KvBeta, 4-cyanobenzaldehyde reduction, at 10 µM, stronger effect = higher value.
The target is the same in test [5]. Nature of the test: KvBeta positive modulators, primary screen, biochemical, NADPH fluorescence (AID 623;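 active = NADPH fluorescence slope more negative than the mean of all samples by about 3 SD, 99.7% confidence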;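 note: fluorescence intensity change per second fitted from 20 to 320 s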). To be noted: Recombinant KvBeta, NADPH fluorescence decrease slope, 10 min; at 10 µM; stronger effect = lower value.
Test [6] deals with Alpha-2C adrenergic receptor (Homo sapiens) (UniProt P18825). Nature of the test: modulators of alpha2C/GIRK thallium flux, primary screen, cell-based, HEK293 alpha2C/GIRK1/2 (AID 624;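 active = fluorescence slope after compound addition differing from the mean of all screened samples at 99.7% confidence, in either direction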;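 note: slope of fluorescence ratio to pre-addition baseline per second over 15 to 24 s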). The following applies: thallium flux BTC fluorescence, at 10 µM, actives lie on both sides.
Test [7] can be described thus: inhibitors of Sendai virus-induced IRF3 signaling, primary screen, TLR/RLR signaling modifier project, cell-based, Sendai virus stimulus, luciferase, 10K MLSCN set (AID 602276;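 active = inhibition at or above 50% at 10 µM; inactive = inhibition below 50%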;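 note: firefly luciferase from ISG56 promoter only with Renilla not read in this screen; 0% = Sendai virus plus DMSO and 100% = medium plus DMSO without virus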). To be noted: HEK293 RL24 IRF3 luciferase reporter, at 10 µM, stronger effect = higher value.
Test [8] in a line: inhibitors of poly I:C-induced TLR3 signaling, primary screen, cell-based, poly I:C stimulus, luciferase, 10K MLSCN set (AID 602277;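 active = inhibition of the reporter signal at or above 50%; inactive = inhibition below 50%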). The following applies: HEK293-TLR3 RL24 IRF3 luciferase reporter, at 10 µM, stronger effect = higher value. Background: A reporter such as luciferase makes a cellular process visible.

Sequence of Voltage-gated potassium channel subunit beta-2 (Rattus norvegicus) (P62483 whole entry, looked up): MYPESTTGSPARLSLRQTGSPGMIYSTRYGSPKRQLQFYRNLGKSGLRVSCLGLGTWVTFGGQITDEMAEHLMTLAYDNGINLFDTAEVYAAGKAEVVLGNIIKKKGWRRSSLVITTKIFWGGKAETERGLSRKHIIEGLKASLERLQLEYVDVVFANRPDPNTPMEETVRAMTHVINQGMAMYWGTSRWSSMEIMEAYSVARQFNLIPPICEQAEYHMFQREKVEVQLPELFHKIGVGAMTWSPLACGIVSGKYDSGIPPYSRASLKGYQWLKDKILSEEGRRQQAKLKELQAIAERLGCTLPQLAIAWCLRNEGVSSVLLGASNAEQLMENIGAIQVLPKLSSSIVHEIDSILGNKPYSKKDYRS
Sequence of Alpha-2C adrenergic receptor (Homo sapiens) (P18825 whole entry, looked up): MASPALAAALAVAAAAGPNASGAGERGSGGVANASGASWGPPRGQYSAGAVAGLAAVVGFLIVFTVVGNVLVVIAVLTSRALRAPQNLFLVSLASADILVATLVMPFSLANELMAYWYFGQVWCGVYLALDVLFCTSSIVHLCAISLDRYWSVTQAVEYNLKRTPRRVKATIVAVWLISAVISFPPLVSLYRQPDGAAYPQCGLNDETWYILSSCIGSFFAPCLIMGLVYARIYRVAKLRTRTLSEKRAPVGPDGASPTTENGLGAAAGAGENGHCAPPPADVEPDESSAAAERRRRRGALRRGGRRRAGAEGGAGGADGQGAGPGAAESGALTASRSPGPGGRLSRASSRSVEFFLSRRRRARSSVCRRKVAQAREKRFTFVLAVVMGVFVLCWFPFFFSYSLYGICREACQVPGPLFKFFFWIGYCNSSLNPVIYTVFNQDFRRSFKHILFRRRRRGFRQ

`C=CCn1c(=O)c2ccccc2n2c(SC(C)C(=O)Nc3nc(-c4ccccc4)cs3)nnc12` (centres undefined): the cell count in test [1] amounted to 462. Besides, the inhibition in test [1] is 4% (inactive); in test [3], -26% (inactive); in test [7], 10.9% (inactive); in test [8], 34.2% (inactive). In test [2], the inhibition of aggregation was 21.8% (inactive). For the same compound, the nuclei count in test [2] worked out at 90.4%; in test [3], 107%. The fluorescence slope in test [4] is -0.483 (inactive). Also, the NADPH fluorescence slope in test [5] is -2.2e-05 (inactive). Further, the slope in test [6] is 0.00616 (inactive).

Turning to `O=C(CN1CCN(C2CCCCC2)CC1)Nc1ccccc1-c1ccccc1`, in test [1], the cell count came out at 273. Moreover, the inhibition in test [1] was 18.4% (inactive); in test [3], -7.3% (inactive); in test [7], 2.95% (inactive); in test [8], 24.7% (inactive). Moreover, the inhibition of aggregation in test [2] is 16.3% (inactive). For the same compound, the nuclei count in test [2] turned out to be 110%; in test [3] it was 105%. The fluorescence slope in test [4] is -0.609 (inactive). Moreover, in test [5], the NADPH fluorescence slope was -3.4e-05 (inactive). Besides, in test [6], the slope is 0.00596 (inactive).

Regarding `CC(C)(C)NC(=O)COC(=O)c1ccc(O)cc1`, the cell count in test [1] amounted to 714. Also, the inhibition in test [1] was -6.7% (inactive); in test [3] it was 10% (inactive); in test [7], -6.22% (inactive); in test [8], -8.12% (inactive). Also, the inhibition of aggregation in test [2] is -18.1% (inactive). Also, the nuclei count in test [2] worked out at 98.1%; in test [3], 101%. For the same compound, in test [4], the fluorescence slope is -0.625 (inactive). In addition, the NADPH fluorescence slope in test [5] was 7.6e-06 (inactive). For the same compound, the slope in test [6] was 0.00738 (inactive).

As to `Cc1cc(C(=O)Cn2cncn2)c(C)n1CCc1ccc(F)cc1`, the cell count in test [1] was 453. Besides, the inhibition was -2.5% (inactive) in test [1], -92.9% (inactive) in test [3], 0.317% (inactive) in test [7] and 16.3% (inactive) in test [8]. The inhibition of aggregation in test [2] was 0.8% (inactive). In addition, the nuclei count in test [2] was found to be 91.7%; in test [3], 98.5%. Further, in test [4], the fluorescence slope was -0.48 (inactive). The NADPH fluorescence slope in test [5] is -4e-05 (inactive). Also, the slope in test [6] was 0.00641 (inactive).

`CCN(CC)C(=O)Oc1ccc(NC(C)=O)cc1`: in test [1], the cell count was 383. The inhibition was 2.1% (inactive) in test [1], -27.3% (inactive) in test [3], -1% (inactive) in test [7] and 23% (inactive) in test [8]. Moreover, in test [2], the inhibition of aggregation was 1.1% (inactive). For the same compound, the nuclei count in test [2] came out at 99.8%; in test [3], 102%. In test [4], the fluorescence slope is -0.431 (inactive). Moreover, in test [5], the NADPH fluorescence slope is -6.8e-05 (inactive). For the same compound, the slope in test [6] is 0.00611 (inactive).

With `COc1ccc(CC(=O)N2CCOCC2)cc1OC`, in test [1], the cell count was 383. Moreover, the inhibition in test [1] is -0.8% (inactive); in test [3], -53.3% (inactive); in test [7], 15.7% (inactive); in test [8], 26.1% (inactive). For the same compound, the inhibition of aggregation in test [2] was 4.3% (inactive). Further, the nuclei count in test [2] worked out at 106%; in test [3], 111%. Also, the fluorescence slope in test [4] was -0.428 (inactive). In test [5], the NADPH fluorescence slope was -5.5e-05 (inactive). Besides, the slope in test [6] is 0.00535 (inactive).

On to `COC(=O)CCC(NC(=O)c1cc(-c2ccc3c(c2)OCCO3)oc1C)C(=O)OC` (centres undefined), for which the cell count in test [1] worked out at 320. Moreover, the inhibition was 20% (active) in test [1], 13.3% (inactive) in test [3], -2.55% (inactive) in test [7] and -6.77% (inactive) in test [8]. For the same compound, in test [2], the inhibition of aggregation is 0.3% (inactive). For the same compound, the nuclei count in test [2] and in test [3] was 104% throughout. The fluorescence slope in test [4] is -0.48 (inactive). Moreover, the NADPH fluorescence slope in test [5] is -3e-05 (inactive). In test [6], the slope is 0.00476 (inactive).

Consider `O=C(Nc1cccc(F)c1)c1cccc(S(=O)(=O)N2CCOCC2)c1`, for which the cell count in test [1] was determined as 566. Moreover, the inhibition is 3% (inactive) in test [1], -38.9% (inactive) in test [3], 10.5% (inactive) in test [7] and 98.3% (active) in test [8]. Also, the inhibition of aggregation in test [2] is -14% (inactive). For the same compound, the nuclei count stood at 94.3% in test [2] and 92.1% in test [3]. Further, the fluorescence slope in test [4] was -0.504 (inactive). The NADPH fluorescence slope in test [5] was -5.2e-05 (inactive). The slope in test [6] is 0.00763 (inactive).

Regarding `CC(=O)N1CCc2cc(S(=O)(=O)CCC(=O)Nc3cccc(F)c3)ccc21`, the cell count in test [1] was 331. The inhibition in test [1] is -1.4% (inactive); in test [3] it was -19.8% (inactive); in test [7] it was 7.41% (inactive); in test [8], 19.1% (inactive). Moreover, the inhibition of aggregation in test [2] was 0.3% (inactive). In addition, the nuclei count in test [2] is 126%; in test [3] it was 112%. For the same compound, in test [4], the fluorescence slope is -0.369 (inactive). In test [5], the NADPH fluorescence slope is -4e-05 (inactive). Moreover, in test [6], the slope was 0.00334 (inactive).

With `COc1cc(OC)c(OC)cc1CN(C)CCc1ccccn1`, the cell count in test [1] was found to be 756. For the same compound, the inhibition was -17% (inactive) in test [1], -114% (inactive) in test [3], 13.6% (inactive) in test [7] and 37.3% (inactive) in test [8]. The inhibition of aggregation in test [2] is -20.8% (inactive). Moreover, the nuclei count in test [2] is 115%; in test [3] it was 109%. For the same compound, in test [4], the fluorescence slope is -0.356 (inactive). Further, in test [5], the NADPH fluorescence slope was -7.4e-05 (inactive). In test [6], the slope was 0.00545 (inactive).

Turning to `O=C(Cn1nc(Cc2cccnc2)c2ccccc2c1=O)Nc1ccc2c(c1)OCO2`, the cell count in test [1] was found to be 576. The inhibition in test [1] was 3% (inactive); in test [3], -9.3% (inactive); in test [7], 10.9% (inactive); in test [8] it was 18.1% (inactive). In test [2], the inhibition of aggregation is 22.2% (inactive). In addition, the nuclei count came out at 109% in test [2] and 98.3% in test [3]. For the same compound, the fluorescence slope in test [4] is -0.55 (inactive). The NADPH fluorescence slope in test [5] was -3.9e-05 (inactive). Also, in test [6], the slope is 0.00644 (inactive).

As for `COc1ccc(-c2noc(COc3ccc(Cl)c(C)c3)n2)cc1`, in test [1], the cell count was determined as 553. Also, the inhibition in test [1] was 11.9% (inactive); in test [3] it was -14% (inactive); in test [7] it was 7.55% (inactive); in test [8], 20.3% (inactive). In addition, in test [2], the inhibition of aggregation was -13.5% (inactive). The nuclei count in test [2] came out at 103%; in test [3], 94.1%. Besides, the fluorescence slope in test [4] is -0.527 (inactive). In addition, the NADPH fluorescence slope in test [5] is -4.1e-05 (inactive). Also, the slope in test [6] was 0.00784 (inactive).

Turning to `O=C1c2ccccc2C(Nc2ccc3nc(-c4cccnc4)[nH]c3c2)N1Cc1ccco1` (centres undefined), the cell count in test [1] was 493. Further, the inhibition in test [1] is -9.4% (inactive); in test [3], -24.3% (inactive); in test [7], -7.53% (inactive); in test [8] it was -13.9% (inactive). Besides, the inhibition of aggregation in test [2] is 23.2% (inactive). Also, the nuclei count in test [2] was found to be 90%; in test [3] it was 93.2%. Also, in test [4], the fluorescence slope is -0.58 (inactive). The NADPH fluorescence slope in test [5] was -3.1e-06 (inactive). Moreover, the slope in test [6] was 0.00653 (inactive).

In the case of `CC1=C/C(=C/N(C)c2ccccc2)C(=O)S1`, the cell count in test [1] worked out at 582. Further, the inhibition in test [1] was -3.5% (inactive); in test [3], 31.4% (inactive); in test [7], -17.2% (inactive); in test [8] it was -17% (inactive). The inhibition of aggregation in test [2] is -10.1% (inactive). Also, the nuclei count was 97.7% in test [2] and 88.1% in test [3]. In test [4], the fluorescence slope is -0.61 (inactive). Further, in test [5], the NADPH fluorescence slope was 1.5e-05 (inactive). For the same compound, the slope in test [6] is 0.0049 (inactive).

Source of the values: PubChem BioAssay.
